Data: PubChem BioAssay AID1159580 (chemical genetic matrix, 2015)
The campaign covered roughly 5,500 compounds. About 2,000 (36%) were called active. Not shown: some 18% with an inconclusive outcome. The list shows a part of the results. Values without a mark were called inactive. No stated cut-off is given here; in the data, active means normalized growth mostly below about 0.91 (no sharp cut-off); inconclusive means no clear call, values can overlap the other calls; inactive means mostly above about 0.92.

Test: chemical genetic growth profiling, strain panel (AID 1159580);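 further: tested at 20 µM; growth read once vehicle control cultures reached saturation at 30 °C; 1 = growth at the plate median or of vehicle wells; lower values mean less growth of the strain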
Settings: growth OD

Question: With O=C(Nc1ccccc1)Nc1ccccc1 as the compound, how does the normalized growth (S. cerevisiae deletion strains, locus YKL009W, strain mrt4, hits give low values) read?
Answer: 0.956

Question: What about the normalized growth (S. cerevisiae deletion strains, locus YKL068W, hits give low values) of the same compound?
Answer: 0.975

Question: And the normalized growth (S. cerevisiae deletion strains, locus YKL085W, strain MDH1 (second series), hits give low values)?
Answer: 0.979

Question: What about the normalized growth (S. cerevisiae deletion strains, locus YKL085W, strain MDH1, hits give low values) of the same compound?
Answer: 0.979

Question: What about the normalized growth (S. cerevisiae deletion strains, locus YKL160W, strain elf1, hits give low values) of the same compound?
Answer: 0.95

Question: What about the normalized growth (S. cerevisiae deletion strains, locus YKR001C, strain vps1, hits give low values) of the same compound?
Answer: 0.97

Question: What about the normalized growth (S. cerevisiae deletion strains, locus YKR026C, strain gcn3, hits give low values) of the same compound?
Answer: 0.967

Question: And the normalized growth (S. cerevisiae deletion strains, locus YKR091W, strain srl3, hits give low values)?
Answer: 0.962

Question: What about the normalized growth (S. cerevisiae deletion strains, locus YLL001W, strain dnm1, hits give low values) of the same compound?
Answer: 0.982

Question: What about the normalized growth (S. cerevisiae deletion strains, locus YLL026W, hits give low values) of the same compound?
Answer: 0.958

Question: What about the normalized growth (S. cerevisiae deletion strains, locus YLL041C, strain sdh2, hits give low values) of the same compound?
Answer: 0.982

Question: And the normalized growth (S. cerevisiae deletion strains, locus YLR027C, strain aat2, hits give low values)?
Answer: 0.944

Question: And the normalized growth (S. cerevisiae deletion strains, locus YLR039C, strain RIC1, hits give low values)?
Answer: 1.38 [resistant] (active)

Question: And the normalized growth (S. cerevisiae deletion strains, locus YLR058C, strain SHM2, hits give low values)?
Answer: 0.99

Question: What about the normalized growth (S. cerevisiae deletion strains, locus YLR102C, strain apc9, hits give low values) of the same compound?
Answer: 0.98

Question: What about the normalized growth (S. cerevisiae deletion strains, locus YLR113W, strain HOG1, hits give low values) of the same compound?
Answer: 1.01

Question: What about the normalized growth (S. cerevisiae deletion strains, locus YLR221C, strain rsa3, hits give low values) of the same compound?
Answer: 0.957

Question: And the normalized growth (S. cerevisiae deletion strains, locus YLR258W, strain gsy2, hits give low values)?
Answer: 0.974

Question: And the normalized growth (S. cerevisiae deletion strains, locus YLR262C, strain YPT6 (second series), hits give low values)?
Answer: 0.96

Question: And the normalized growth (S. cerevisiae deletion strains, locus YLR262C, strain YPT6, hits give low values)?
Answer: 1.34

Question: And the normalized growth (S. cerevisiae deletion strains, locus YLR268W, strain sec22, hits give low values)?
Answer: 0.989

Question: What about the normalized growth (S. cerevisiae deletion strains, locus YLR320W, strain mms22, hits give low values) of the same compound?
Answer: 0.99

Question: And the normalized growth (S. cerevisiae deletion strains, locus YLR342W, strain FKS1 (second series), hits give low values)?
Answer: 0.991

Question: What about the normalized growth (S. cerevisiae deletion strains, locus YLR342W, strain FKS1, hits give low values) of the same compound?
Answer: 0.972

Question: And the normalized growth (S. cerevisiae deletion strains, locus YLR357W, strain rsc2, hits give low values)?
Answer: 0.96

Question: What about the normalized growth (S. cerevisiae deletion strains, locus YLR370C, strain arc18, hits give low values) of the same compound?
Answer: 0.932

Question: And the normalized growth (S. cerevisiae deletion strains, locus YLR371W, strain rom2, hits give low values)?
Answer: 0.944

Question: And the normalized growth (S. cerevisiae deletion strains, locus YLR384C, strain iki3, hits give low values)?
Answer: 0.967

Question: And the normalized growth (S. cerevisiae deletion strains, locus YLR418C, strain cdc73, hits give low values)?
Answer: 1.06

Question: And the normalized growth (S. cerevisiae deletion strains, locus YML016C, strain PPZ1, hits give low values)?
Answer: 0.991

Question: What about the normalized growth (S. cerevisiae deletion strains, locus YML032C, strain rad52, hits give low values) of the same compound?
Answer: 0.98

Question: And the normalized growth (S. cerevisiae deletion strains, locus YML120C, strain ndi1, hits give low values)?
Answer: 0.98

Question: What about the normalized growth (S. cerevisiae deletion strains, locus YML124C, strain tub3, hits give low values) of the same compound?
Answer: 0.971

Question: What about the normalized growth (S. cerevisiae deletion strains, locus YMR058W, strain fet3, hits give low values) of the same compound?
Answer: 0.946

Question: What about the normalized growth (S. cerevisiae deletion strains, locus YMR078C, strain ctf18, hits give low values) of the same compound?
Answer: 0.981

Question: And the normalized growth (S. cerevisiae deletion strains, locus YMR125W, strain sto1, hits give low values)?
Answer: 0.949

Question: What about the normalized growth (S. cerevisiae deletion strains, locus YMR129W, hits give low values) of the same compound?
Answer: 0.959

Question: And the normalized growth (S. cerevisiae deletion strains, locus YMR205C, strain PFK2, hits give low values)?
Answer: 0.984

Question: And the normalized growth (S. cerevisiae deletion strains, locus YMR223W, strain ubp8, hits give low values)?
Answer: 0.976

Question: What about the normalized growth (S. cerevisiae deletion strains, locus YMR231W, strain pep5, hits give low values) of the same compound?
Answer: 0.99

Question: What about the normalized growth (S. cerevisiae deletion strains, locus YMR263W, strain SAP30, hits give low values) of the same compound?
Answer: 1

Question: And the normalized growth (S. cerevisiae deletion strains, locus YMR307W, strain GAS1, hits give low values)?
Answer: 1.34

Question: What about the normalized growth (S. cerevisiae deletion strains, locus YNL067W, strain RPL9B, hits give low values) of the same compound?
Answer: 0.996

Question: What about the normalized growth (S. cerevisiae deletion strains, locus YNL071W, strain lat1, hits give low values) of the same compound?
Answer: 0.965

Question: What about the normalized growth (S. cerevisiae deletion strains, locus YNL128W, strain TEP1, hits give low values) of the same compound?
Answer: 1

Question: What about the normalized growth (S. cerevisiae deletion strains, locus YNL183C, strain NPR1, hits give low values) of the same compound?
Answer: 0.949

Question: And the normalized growth (S. cerevisiae deletion strains, locus YNL209W, strain ssb2, hits give low values)?
Answer: 0.966

Question: What about the normalized growth (S. cerevisiae deletion strains, locus YNL233W, strain BNI4, hits give low values) of the same compound?
Answer: 1.05

Question: And the normalized growth (S. cerevisiae deletion strains, locus YNL248C, strain rpa49, hits give low values)?
Answer: 0.921

Question: What about the normalized growth (S. cerevisiae deletion strains, locus YNL250W, strain rad50, hits give low values) of the same compound?
Answer: 0.973

Question: And the normalized growth (S. cerevisiae deletion strains, locus YNL271C, strain bni1, hits give low values)?
Answer: 0.978

Question: What about the normalized growth (S. cerevisiae deletion strains, locus YNL298W, strain CLA4, hits give low values) of the same compound?
Answer: 1.02

Question: What about the normalized growth (S. cerevisiae deletion strains, locus YNL307C, strain MCK1, hits give low values) of the same compound?
Answer: 0.985

Question: What about the normalized growth (S. cerevisiae deletion strains, locus YNL322C, strain KRE1 (second series), hits give low values) of the same compound?
Answer: 0.965

Question: What about the normalized growth (S. cerevisiae deletion strains, locus YNR049C, strain mso1, hits give low values) of the same compound?
Answer: 0.95

Question: What about the normalized growth (S. cerevisiae deletion strains, locus YNR052C, strain pop2, hits give low values) of the same compound?
Answer: 0.993

Question: And the normalized growth (S. cerevisiae deletion strains, locus YOL012C, strain htz1)?
Answer: 0.934

Question: And the normalized growth (S. cerevisiae deletion strains, locus YOL147C, strain pex11, hits give low values)?
Answer: 0.978

Question: And the normalized growth (S. cerevisiae deletion strains, locus YOR001W, strain rrp6, hits give low values)?
Answer: 0.957

Question: And the normalized growth (S. cerevisiae deletion strains, locus YOR061W, strain CKA2, hits give low values)?
Answer: 1.02

Question: What about the normalized growth (S. cerevisiae deletion strains, locus YOR069W, strain VPS5, hits give low values) of the same compound?
Answer: 1

Question: And the normalized growth (S. cerevisiae deletion strains, locus YOR070C, strain gyp1, hits give low values)?
Answer: 0.977

Question: What about the normalized growth (S. cerevisiae deletion strains, locus YOR080W, strain dia2, hits give low values) of the same compound?
Answer: 0.963

Question: And the normalized growth (S. cerevisiae deletion strains, locus YOR083W, strain WHI5, hits give low values)?
Answer: 0.959

Question: What about the normalized growth (S. cerevisiae deletion strains, locus YOR106W, strain vam3, hits give low values) of the same compound?
Answer: 0.902

Question: And the normalized growth (S. cerevisiae deletion strains, locus YOR136W, strain idh2, hits give low values)?
Answer: 0.996

Question: And the normalized growth (S. cerevisiae deletion strains, locus YOR144C, strain elg1, hits give low values)?
Answer: 0.97

Question: And the normalized growth (S. cerevisiae deletion strains, locus YOR184W, strain ser1, hits give low values)?
Answer: 1.03

Question: And the normalized growth (S. cerevisiae deletion strains, locus YOR231W, strain MKK1, hits give low values)?
Answer: 1.01

Question: And the normalized growth (S. cerevisiae deletion strains, locus YOR265W, strain rbl2, hits give low values)?
Answer: 0.964

Question: And the normalized growth (S. cerevisiae deletion strains, locus YOR270C, strain vph1, hits give low values)?
Answer: 0.875

Question: What about the normalized growth (S. cerevisiae deletion strains, locus YOR290C, strain snf2, hits give low values) of the same compound?
Answer: 0.907

Question: And the normalized growth (S. cerevisiae deletion strains, locus YOR316C, strain cot1, hits give low values)?
Answer: 0.989

Question: What about the normalized growth (S. cerevisiae deletion strains, locus YPL051W, strain arl3, hits give low values) of the same compound?
Answer: 0.928

Question: And the normalized growth (S. cerevisiae deletion strains, locus YPL055C, strain LGE1, hits give low values)?
Answer: 1.17

Question: And the normalized growth (S. cerevisiae deletion strains, locus YPL078C, strain atp4, hits give low values)?
Answer: 0.923

Question: What about the normalized growth (S. cerevisiae deletion strains, locus YPL106C, strain sse1, hits give low values) of the same compound?
Answer: 0.932

Question: What about the normalized growth (S. cerevisiae deletion strains, locus YPL240C, strain hsp82, hits give low values) of the same compound?
Answer: 0.967

Question: And the normalized growth (S. cerevisiae deletion strains, locus YPL241C, strain CIN2, hits give low values)?
Answer: 0.998

Question: What about the normalized growth (S. cerevisiae deletion strains, locus YPL256C, strain CLN2, hits give low values) of the same compound?
Answer: 0.985

Question: And the normalized growth (S. cerevisiae deletion strains, locus YPR119W, strain clb2, hits give low values)?
Answer: 0.966

Question: And the normalized growth (S. cerevisiae deletion strains, locus YPR141C, strain kar3, hits give low values)?
Answer: 0.975

Question: And the normalized growth (S. cerevisiae deletion strains, locus YPR163C, strain tif3, hits give low values)?
Answer: 0.987

Question: What about the normalized growth (S. cerevisiae deletion strains, locus YPR167C, strain met16, hits give low values) of the same compound?
Answer: 0.984

Question: And the normalized growth (S. cerevisiae deletion strains, strain wtn01, hits give low values)?
Answer: 0.996

Question: And the normalized growth (S. cerevisiae strains, strain wild type, hits give low values)?
Answer: 1.07
